{"source": "PubChem BioAssay AID743169", "about": "(National Center for Advancing Translational Sciences (NCATS), 2013)", "note": "Calls of active or inactive are those of the source. Calls follow the shape of the dose curve; as a rule, active = well fitted curve in the direction sought with a large enough effect; inactive = no such curve, though single readings can be large or run the other way.", "data": [{"target": "L-lactate dehydrogenase A chain (human) (UniProt V9HWB9)", "assay": "Extended Characterization of HPGD Inhibitors: Counterscreen Against LDHA", "conditions": "LDHA enzyme, diaphorase/resazurin coupled fluorescence; series mostly up to 57.1 µM", "excerpt": "The central role of HPGD is to inactivate prostaglandins such as prostaglandin E2 (PGE2) or prostaglandin D2 (PGD2). These prostaglandins are involved in a number of processes, including inflammation, differentiation, and cellular signaling, which makes HPGD an important target for pharmacological intervention. A number of prostaglandins of particular biological interest have been identified as substrates of HPGD. […] Over-production of PGE2 has been reported to promote tumor-associated neovascularization, cell proliferation, and tumor growth. […] In order to further characterize the compounds, we ran them against an LDHA counterscreen. LDHA converts pyruvate to lactate while regenerating NAD+ from NADH. LDHA enzymatic activity is then coupled to the activity of diaphorase, which reversibly catalyzes the reaction of […] while simultaneously reducing resazurin to the fluorescent resorufin. This change in fluorescence signal (excitation 544 nm; emission, 590 nm) was monitored using the ViewLux CCD imager (Perkin Elmer). Data were normalized against no enzyme control wells and no compound control wells. NIH Chemical Genomics Center [NCGC] NIH Molecular Libraries Probe Centers Network [MLPCN] MLPCN Grant: MH084681 Assay Submitter (PI): Structural Genomics Consortium\n3 uL of LDHA enzyme in assay buffer are added to plate before 23 nL of compound/control are pinned into the solution. After a 15 min incubation, 1 uL of NADH (60 uM final) and sodium pyruvate (160 uM final) are added, incubated at 8 min at RT before another 1 uL of Diaphorase / Resazurin is added. The plate is read on the ViewLux after a 10 min RT incubation", "values": [{"smiles": "Cc1cc(-c2nnc3n2CCCCC3)c(C)n1-c1ccc(Cl)c(Cl)c1", "outcome": "inactive"}, {"smiles": "Cc1ccc(-n2c(C)cc(-c3nnc4n3CCCCC4)c2C)cc1", "outcome": "inactive"}, {"smiles": "Cc1cc(-c2nnc3n2CCCCC3)c(C)n1-c1cccc(C(F)(F)F)c1", "outcome": "inactive"}, {"smiles": "Cc1cc(-c2nnc3n2CCCCC3)c(C)n1-c1cccc(Cl)c1", "outcome": "inactive"}, {"smiles": "O=C(c1ccc2c(c1)ncn2-c1cccc(C(F)(F)F)c1)N1CCCCC1", "outcome": "inactive"}, {"smiles": "COc1ccc(-n2cnc3cc(C(=O)N4CCCCC4)ccc32)cc1", "outcome": "inactive"}, {"smiles": "Cc1cc(-c2nnc3n2CCCCC3)c(C)n1-c1cccc(C#N)c1", "outcome": "inactive"}, {"smiles": "Cc1cccc(-n2cnc3cc(C(=O)N4CCCC(C(F)(F)F)C4)ccc32)c1", "note": "(stereo not given)", "outcome": "inactive"}, {"smiles": "O=C(c1ccc2c(c1)ncn2-c1cccc(Cl)c1)N1CCCCC1", "outcome": "inactive"}, {"smiles": "Cc1cccc(-n2cnc3cc(C(=O)N4CCCC(C)(C)C4)ccc32)c1", "outcome": "inactive"}]}]}
